Results taken from PubChem BioAssay AID1903 (Southern Research Specialized Biocontainment Screening …, 2009).
Out of some 310,000 compounds screened, about 1,200 (0.39%) were called active. The rule behind the calls is not given here. Only a sample is shown. Measured potencies and affinities stand elsewhere.

The compounds below were run against Large T antigen (Simian virus 40) (UniProt P03070) (assay: TAg ATPase/helicase activity blockers – biochemical (AID 1903)). Settings: SV40 large T antigen ATPase/helicase inhibition assay; at 20 µM; active compounds read high.
Large T antigen (Simian virus 40), sequence (P03070 whole entry, looked up): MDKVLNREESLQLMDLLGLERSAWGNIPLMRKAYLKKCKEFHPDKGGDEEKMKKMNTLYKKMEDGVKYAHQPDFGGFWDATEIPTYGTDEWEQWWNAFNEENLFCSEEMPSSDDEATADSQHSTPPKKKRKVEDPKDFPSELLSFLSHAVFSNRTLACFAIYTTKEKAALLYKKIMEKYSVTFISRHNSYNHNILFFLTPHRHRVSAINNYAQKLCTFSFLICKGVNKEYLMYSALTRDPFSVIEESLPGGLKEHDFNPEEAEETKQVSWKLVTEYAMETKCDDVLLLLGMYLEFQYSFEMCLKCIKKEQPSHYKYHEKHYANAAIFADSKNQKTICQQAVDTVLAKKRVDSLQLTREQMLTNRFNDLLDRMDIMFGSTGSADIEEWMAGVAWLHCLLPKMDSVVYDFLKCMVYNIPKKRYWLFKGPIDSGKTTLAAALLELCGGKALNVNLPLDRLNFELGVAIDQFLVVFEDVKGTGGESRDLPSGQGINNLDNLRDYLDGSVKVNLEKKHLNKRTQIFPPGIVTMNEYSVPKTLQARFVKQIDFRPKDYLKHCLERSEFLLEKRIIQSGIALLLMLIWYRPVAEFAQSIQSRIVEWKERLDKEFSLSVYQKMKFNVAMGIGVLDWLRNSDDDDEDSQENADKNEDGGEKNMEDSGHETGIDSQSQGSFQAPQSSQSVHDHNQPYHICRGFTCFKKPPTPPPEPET

inhibition, inactive:
O=S(=O)(Nc1cccc(-c2ccc(N3CCCCCC3)nn2)c1)c1ccc(C(F)(F)F)cc1 2.18%
C#CCOCCOCCOCCNc1nc(N2CCN(C(=O)Cn3cc(CCCCN)nn3)CC2)nc(N2CCN(C(=O)[C@H](C(C)C)n3cc(CCO)nn3)CC2)n1 9.84%
CC1=C(C(=O)NCc2ccccc2)C(c2cccnc2)n2ncnc2N1 (configuration not stated) 0.75%
Cc1cc(=O)[nH]c(SCc2ccccc2)n1 -3.07%
CCN(c1ccccc1)S(=O)(=O)c1ccc2ccccc2c1 1.9%
COc1cccc(OC)c1C(=O)Nc1ccc([N+](=O)[O-])cn1 8.19%
CC(=O)c1ccc2c(c1)C1C=CCC1C(c1ccncc1)N2 (configuration not stated) 7.95%
O=C(OC1CCCCC1)c1ccc2c(c1)C1C=CCC1C(C(=O)O)N2 (configuration not stated) 33.8%
COc1ccc(N2CCN(C(=O)c3ccc(SC)cc3OC)CC2)cc1 18.7%
COc1cc(Cl)ccc1NC(=O)COc1ccccc1C(=O)NN 6.94%
COc1cc(SC)ccc1C(=O)N1CCN(c2ccccc2)CC1 2.66%
COc1cc(SC)ccc1C(=O)N1CCN(c2ccccc2OC)CC1 2.01%
COc1ccccc1NC(=O)COC(=O)c1ccccc1C(=O)N1CCN(c2ccccc2)CC1 6.53%
COc1cc(SC)ccc1C(=O)N1CCN(Cc2ccc3c(c2)OCO3)CC1 18.1%
Cc1ncc([N+](=O)[O-])n1Cc1ccc(Br)cc1 7.03%
CCc1cccc(C)c1NC(=O)CN(C)Cc1ccc(Br)cc1 9.47%
O=C(NCc1ccco1)C1CC(c2ccc(F)cc2)=NO1 (configuration not stated) 6.38%
N#C/C(=C\c1c[nH]c2ccccc12)C(N)=O 5.89%
COC(=O)/C(C#N)=C\c1c(OC)[nH]c2ccccc12 8.82%
O=C(CN(c1ccccc1F)S(=O)(=O)c1ccccc1)Nc1ccccc1C(=O)N1CCOCC1 11.3%
Cc1cccc(NC(=O)c2ccc(N3CCOCC3)c([N+](=O)[O-])c2)n1 -1.72%
O=C(CNC(=O)c1cccc(F)c1)N/N=C/c1cccnc1 20.9%
C=C(C)CSc1nc2c(cc1C#N)CCC2 7.26%
CCn1c(COc2ccc(C)cc2)nc2ccccc21 3.75%
Cc1ccc(-c2nc(N)s[n+]2-c2ccccc2)cc1 13.6%
Cc1ccc(-c2nc3ccccc3nc2-c2ccccc2)cc1 0.76%
O=C1C(Cl)=C(N2CCCCC2)C(=O)N1Cc1ccccc1 0.56%
Cc1ccc(C(=O)N/C(=C\c2sccc2C)C(=O)NCc2ccco2)cc1 7.34%
CC1=NOC(=O)/C1=C\c1ccc(-c2ccc(Cl)cc2Cl)o1 16.7%
COc1ccc(-c2ccc(/C=C3\C(=O)N(c4ccccc4)N=C3c3ccccc3)o2)c([N+](=O)[O-])c1 2.08%
Cc1ccc(/C=C2\C(=O)ON=C2c2ccccc2)o1 -2.84%
O=C(O)/C(=C\c1ccc(-c2ccccc2[N+](=O)[O-])o1)c1ccccc1 10.1%
Cc1ccc(C2=NOC(=O)/C2=C\c2ccccc2)cc1 59.5%
O=C1/C(=C\c2ccc(-c3ccccc3[N+](=O)[O-])o2)C(c2ccccc2)=NN1c1ccccc1 -3.41%
O=C1COc2ccc(C(=O)COC(=O)c3sc4ccccc4c3Cl)cc2N1 7.71%
CCOc1ccc(CN(C)CC(=O)Nc2ccc(N3CCOCC3)cc2)cc1OC 6.36%
CC(NC(=O)c1ccccc1F)c1ccccc1 (configuration not stated) 3.89%
O=C(NCCNC1CCN(Cc2ccccc2)CC1)c1cccs1 5.49%
O=C1CCCC(=O)C1CS(=O)(=O)c1ccccc1 14.9%
CCOC(=O)N1CCC(=NNc2nc3ccccc3s2)CC1 8.66%
CC1(C)C(=O)Nc2ccccc2N1C(=O)COC(=O)c1ccc(Cl)c(S(=O)(=O)NCc2ccccc2)c1 6.69%
O=C(Nc1ccccc1F)c1ccccc1C(=O)Nc1ccccc1F 14.6%
CCCCn1c(N)c(N(CCC(C)C)C(=O)CC2CCCC2)c(=O)[nH]c1=O 19.1%
COc1ccc(CC(=O)NN2C(=O)c3ccccc3C2=O)cc1 10.8%
COc1ccc2[nH]cc(CCNC(C)=O)c2c1 -0.22%
O=C1c2ccccc2C(=O)N1CCCc1c[nH]c2ccc(Cl)cc12 8.17%
O=C(O)Cc1c[nH]c2ccc(O)cc12 29.6%
N[C@@H](Cc1c[nH]c2ccc(O)cc12)C(=O)O 20.5%
O=C1c2ccccc2C(=O)N1CCc1c[nH]c2ccccc12 14.9%
CC(=O)NCCc1c[nH]c2ccc(OCc3ccccc3)cc12 17%
COc1ccccc1CCN1CCCC(CN(C)C(=O)c2ccc3nc[nH]c3c2)C1 (configuration not stated) 6.91%
Cc1ccc(C)c(S(=O)(=O)N2CCCOC2CNC(=O)C(=O)NCCCn2ccnc2)c1 (configuration not stated) 7.3%
Cc1[nH][nH]c(=O)c1C=NCc1cccc(C(F)(F)F)c1 8.38%
CC(=N)c1c(O)c2ccccc2oc1=O 20.4%
O=C(Oc1cccc(Cl)c1)N1CCOCC1 7.93%
NS(=O)(=O)c1ccc(NC(=O)COC(=O)c2cccc(S(=O)(=O)N3CCCC3)c2)cc1 11.7%
Cc1c(NC(=O)c2cccc(-c3cc4ccccc4oc3=O)c2)cccc1-c1nc2ncccc2o1 -0.4%
CCCCNc1nnc(Cc2ccc(Cl)cc2)c(=O)[nH]1 9.41%
COc1ccc(NC2CCCN(C(=O)CCN3Cc4ccccc4C3=O)C2)cc1 (configuration not stated) 34.5%
COc1ccc(NC2CCCN(C(=O)CCN3CCCO3)C2)cc1 (configuration not stated) 23%
O=C(CSc1ccccc1)N1CCCC(Nc2ccccc2)C1 (configuration not stated) 7.87%
COc1ccc(NC2CCCN(C(=O)CCCn3cncn3)C2)cc1OC (configuration not stated) 33.9%
COc1ccc(NC2CCCN(C(=O)CSc3ccncc3)C2)cc1 (configuration not stated) 31.4%
O=C(CCCn1cncn1)N1CCCC(Nc2ccc(F)cc2)C1 (configuration not stated) 5.07%
COc1ccc(S(=O)(=O)Nc2cc(C(=O)NC3CCCCCC3)ccc2N2CCOCC2)cc1 3.07%
CCc1nn(CC(=O)NCCCN2CCCC2=O)c(=O)c2cc3sccc3n12 -4.15%
Cc1ccc(NS(=O)(=O)c2c(C)[nH]c(C)c2C(=O)N2CCCCC2)c(Cl)c1 -2.05%
CCOC(=O)c1ccc(NC(=O)C(=O)NCc2ccccn2)cc1 -2.35%
CC(C)(CC(=O)O)CC(=O)Nc1ccc2c(c1)ncn2CCc1ccccc1 5.95%
CCOc1cc(/C=C2\SC(N)=NC2=O)ccc1O 34.2%
Cc1c(N=C2C(=O)Nc3ccccc32)c(=O)n(-c2ccccc2)n1C 1.2%
NC1=NC(=O)S/C1=C\c1ccc(F)cc1 8.64%
CC(C)(C)c1ccc(/C=C2\SC(=O)N=C2N)cc1 5.32%
COc1ccc(/C=C2/SC(=O)NC2=O)cc1 12.9%
COc1ccc(/C=C2\SC(=O)N=C2N)cc1OC 8.84%
O=C1NC(=O)/C(=C\c2ccc(Cl)nc2)S1 8.29%
Cc1c(N=C2NC(=O)/C(=C/c3cccc([N+](=O)[O-])c3)S2)c(=O)n(-c2ccccc2)n1C 4.3%
CCN(CC)CCSc1nc(O)c(C(C)C)c(=O)[nH]1 14.1%
COC(=O)[C@@H](Cc1c[nH]c2ccccc12)NC(=O)c1cc(=O)[nH]c2ccccc12 2.68%
CCOc1cc(S(=O)(=O)NC2CCCC2)ccc1Cl 2.79%
O=C(NCc1cccs1)C(=O)c1c[nH]c2ccccc12 -25.6%
Cc1occc1-c1nnc(SCC(=O)N2CCOCC2)o1 1.14%
O=S(=O)(Nc1nc2c(s1)CCCC2)c1ccc(Br)cc1 -1.56%
COc1ccc(/C=C(\NC(=O)c2ccccc2)C(=O)OCC2CCCN3CCCCC23)cc1OC (configuration not stated) -3.64%
COc1ccc(/C=C/C(=O)OCC(=O)Nc2cc(S(=O)(=O)N(C)C)ccc2Cl)cc1 3.97%
COc1cccc(NC(=O)c2ccc(N3C(=O)C4CC=C(C)CC4C3=O)cc2)c1 (configuration not stated) 7.31%
Cc1cccc(S(=O)(=O)Nc2nc3ccccc3nc2Nc2ccc3c(c2)OCO3)c1 17.6%
Cc1nc2ccc(Br)cc2c2c1CC(CBr)O2 (configuration not stated) 10.6%
O=C(O)c1cccc(Nc2c3ccccc3nc3ccccc23)c1 -9.05%
Cc1ccc(O)c(Nc2c3ccccc3nc3ccccc23)c1 12.6%
CCCCNC(=O)OCCNC(=O)NC 7.67%
COc1ccc(N2CCC(CNC(=S)Nc3cc(C)cc(C)c3)C2)cc1 (configuration not stated) 28.6%
COc1ccc(N2CCN(CC(=O)Nc3c(C)cc(C)cc3C)CC2)cc1 24%
COc1ccc(N2CCN(C(=S)Nc3cc(C)ccc3C)CC2)cc1 3.41%
COc1ccc(NC(=S)NCC2CCN(c3ccc(OC)cc3)C2)cc1 (configuration not stated) 36.1%
COc1ccc(N2CCC(CNC(=S)Nc3cc(C)ccc3C)C2)cc1 (configuration not stated) 36.6%
COc1ccc(N2CCC(CNC(=S)Nc3cccc(C)c3)C2)cc1 (configuration not stated) 21.4%
